This is an account of results in PubChem BioAssay.

Active and inactive are the calls of the source.

For test [1], the system named is Human papillomavirus type 1a protein E7 (residues 44-93). Description: small molecules binding HPV E7 44-93 – biochemical, small-molecule microarray, residues 44-93, 635 nm fluorescence, primary screen (AID 1108).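 Further: E7 fragment applied at 1 µg/mL in TBST for 1 h at 4 C; score combines spot fluorescence with its signal to noise ratio.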 The note with it: fluorescence 635 nm, higher = more signal.
A short description of test [2]: hepatitis C replication reporter changes, two-sided – Huh7 cells, luciferase reporter, HCV replication inhibitor project, primary screen (AID 1109).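 Further: huh7 hepatoma cells harbouring a luciferase neomycin HCV replicon reporter; luciferase luminescence as measure of HCV replicon replication; test concentration not given here.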 The note with it: Huh7 HCV replicon luciferase reporter, 48 h; higher = more signal. On the technique in general: A reporter such as luciferase makes a cellular process visible.
Test [3] addresses Left-right determination factor 2 (Homo sapiens) (UniProt O00292). Description: small molecules binding LEFTY2 protein – biochemical, small-molecule microarray, 635 nm fluorescence scan, primary screen (AID 1110). The note with it: higher = more signal.
Test [4] deals with Calmodulin-1 (Homo sapiens) (UniProt P0DP23). Description: small molecules binding calmodulin-1 with EGTA – biochemical, small-molecule microarray, Cy5-labelled CALM1, profiling panel (AID 1111).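 Further: labelled calmodulin applied in Tris saline Tween buffer holding calcium plus EGTA and DTT.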 The note with it: Cy5-CALM1 binding fluorescence, higher = more signal.
The target is the same in test [5]. Description: small molecules binding Ca-loaded calmodulin-1 – biochemical, small-molecule microarray, Cy5-labelled CALM1, plus calcium, artefact control for SMM control-protein annotation, profiling panel (AID 1112).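 Further: score merges spot fluorescence with signal to noise from triplicate slides.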 The note with it: Cy5-CALM1 binding fluorescence, higher = more signal.
Test [6] in a line: probe aWnt5a binding to arrayed compounds – biochemical, biotinylated probe, 635/667 nm fluorescence, primary screen (AID 1113).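 Further: score merges 667 nm fluorescence intensity with signal-to-noise per printed feature.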 The note with it: small-molecule microarray, higher = more signal.
Test [7] in a line: probe aShh binding to arrayed compounds – biochemical, biotinylated probe, 635/667 nm fluorescence, primary screen (AID 1114).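 Further: probe is biotin-labelled aShh protein from a stem cell growth factor screen; measures binding of labelled protein to compounds printed on the slide; score merges feature fluorescence at 667 nm with signal-to-noise.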 The note with it: small-molecule microarray, higher = more signal.
A short description of test [8]: probe aNog binding to arrayed compounds – biochemical, biotinylated probe, 635/667 nm fluorescence, primary screen (AID 1115).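 Further: probe is biotinylated aNog protein used at 0.15 µg/mL for 1 h at 4 C; z-score combines 667 nm fluorescence of each spot with its signal to noise.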 The note with it: small-molecule microarray, higher = more signal.
Test [9] concerns the target Torsin-1A-interacting protein 1 (Homo sapiens) (UniProt Q5JTV8). Briefly: compound microarray binding of lysate hLAP1 – cell lysate, small-molecule microarray, COS7 lysate, 635/667 nm fluorescence, primary screen (AID 1116). The note with it: 635 nm fluorescence, higher = more signal.
Test [10] addresses Alpha-bungarotoxin (Bungarus multicinctus) (UniProt P60615). Description: compounds binding labelled alpha-BTX control protein – biochemical, small-molecule microarray, Alexa647 label, 635/667 nm fluorescence, artefact control for SMM control protein annotation, profiling panel (AID 1117). The note with it: alpha-BTX-A647 binding fluorescence, higher = more signal.
The target of test [11] is Albumin (Bos taurus) (UniProt P02769). Briefly: compounds binding labelled BSA control protein – biochemical, small-molecule microarray, Alexa647 label, 635/667 nm fluorescence, artefact control for SMM control protein annotation, profiling panel (AID 1118).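 Further: score merges 667 nm emission intensity and signal-to-noise per printed compound spot.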 The note with it: BSA-A647 binding, fluorescence 635 nm, higher = more signal.
A short description of test [12]: probe aXIP binding to arrayed compounds – biochemical, NeuroSMM set, 635/667 nm fluorescence, primary screen (AID 1119).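 Further: probe is the protein aXip251-270 applied at 1 µg/mL to compound-printed slides; binding of probe to printed compounds measured as 667 nm fluorescence plus signal to noise.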 The note with it: small-molecule microarray, higher = more signal, called active from +8 up or from −8 down.
Test [13] can be described thus: probe aNOTCH3 binding on compound microarray – biochemical, small-molecule microarray, 635/667 nm fluorescence, primary screen (AID 1120).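 Further: probe is a biotin-tagged antibody raised against NOTCH3 rather than NOTCH3 protein; score merges spot fluorescence near 667 nm with spot signal to noise.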 The note with it: higher = more signal.
A short description of test [14]: probe aNOTCH2 binding on compound microarray – biochemical, small-molecule microarray, 635/667 nm fluorescence, primary screen (AID 1121).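 Further: score merges feature fluorescence read at 667 nm with its signal to noise.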 The note with it: higher = more signal.
The target of test [15] is Carbonic anhydrase 2 (Homo sapiens) (UniProt P00918). Description: compounds binding carbonic anhydrase 2 – biochemical, small-molecule microarray, Alexa647-labelled CAII, profiling panel (AID 1122). The note with it: CAII-A647 binding fluorescence, higher = more signal.
Test [16] can be described thus: COS7 lysate on small-molecule microarray, probe aHis, 635 nm (AID 1123).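 Further: z-score combines 667nm fluorescence intensity with signal-to-noise per printed compound spot.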 The note with it: COS7 cell lysate, fluorescence, higher = more signal.
A short description of test [17]: probe aLAP1 signal on lysate-treated microarray – cell lysate, small-molecule microarray, COS7 lysate, primary screen (AID 1124).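 Further: lysate comes from COS7 cells expressing LAP1 and is applied at 0.3 µg/mL; score merges spot fluorescence near 667 nm with signal-to-noise over triplicate slides.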 The note with it: probe aLAP1, fluorescence, higher = more signal.
The test system of test [18] is Sam68 (KHDRBS1). Briefly: compounds binding KHDRBS1 protein – biochemical, small-molecule microarray, 635 nm fluorescence, primary screen (AID 1125).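 Further: score merges 667 nm channel intensity with signal to noise over triplicate slides.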 The note with it: higher = more signal.
Test [19] has as its system Chordin-like protein 2 (CHRDL2). Description: compounds binding chordin-like 2 – biochemical, small-molecule microarray, 635 nm fluorescence, primary screen (AID 1126).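 Further: printed compound slides probed with Chrdl2 protein at 4 µg/mL for 1 h at 4 C; score merges 667 nm emission intensity with signal to noise over three replicate slides.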 The note with it: fluorescence 635 nm, higher = more signal.
Test [20] has as its target Concanavalin-A (Canavalia ensiformis) (UniProt P02866). Description: compounds binding concanavalin A lectin – biochemical, small-molecule microarray, Alexa647 label, 635 nm, artefact control for SMM control protein annotation, primary screen (AID 1127).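 Further: z combines 667 nm emission intensity with signal-to-noise across three replicate slides.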 The note with it: ConA-A647 binding fluorescence, higher = more signal.

Alpha-bungarotoxin (Bungarus multicinctus), sequence (P60615 whole entry, looked up): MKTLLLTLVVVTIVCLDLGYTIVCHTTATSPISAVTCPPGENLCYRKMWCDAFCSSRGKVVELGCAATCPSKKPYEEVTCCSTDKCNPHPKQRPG
Torsin-1A-interacting protein 1 (Homo sapiens), sequence (Q5JTV8 whole entry, looked up): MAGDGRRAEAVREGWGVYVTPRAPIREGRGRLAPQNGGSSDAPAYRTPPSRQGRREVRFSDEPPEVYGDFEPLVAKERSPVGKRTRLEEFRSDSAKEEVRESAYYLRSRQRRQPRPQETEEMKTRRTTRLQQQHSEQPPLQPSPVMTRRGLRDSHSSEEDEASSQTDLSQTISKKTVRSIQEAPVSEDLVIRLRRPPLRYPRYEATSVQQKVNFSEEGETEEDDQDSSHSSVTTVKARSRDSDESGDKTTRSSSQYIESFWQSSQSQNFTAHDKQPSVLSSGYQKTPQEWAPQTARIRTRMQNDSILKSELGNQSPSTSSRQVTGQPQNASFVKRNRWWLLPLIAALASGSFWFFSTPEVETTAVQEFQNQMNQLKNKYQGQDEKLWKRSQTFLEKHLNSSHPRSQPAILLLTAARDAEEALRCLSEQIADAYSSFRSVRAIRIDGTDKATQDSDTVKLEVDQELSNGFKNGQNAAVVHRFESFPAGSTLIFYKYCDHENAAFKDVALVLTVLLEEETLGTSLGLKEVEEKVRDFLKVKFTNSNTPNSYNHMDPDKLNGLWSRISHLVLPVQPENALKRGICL
Concanavalin-A (Canavalia ensiformis), sequence (P02866 whole entry, looked up): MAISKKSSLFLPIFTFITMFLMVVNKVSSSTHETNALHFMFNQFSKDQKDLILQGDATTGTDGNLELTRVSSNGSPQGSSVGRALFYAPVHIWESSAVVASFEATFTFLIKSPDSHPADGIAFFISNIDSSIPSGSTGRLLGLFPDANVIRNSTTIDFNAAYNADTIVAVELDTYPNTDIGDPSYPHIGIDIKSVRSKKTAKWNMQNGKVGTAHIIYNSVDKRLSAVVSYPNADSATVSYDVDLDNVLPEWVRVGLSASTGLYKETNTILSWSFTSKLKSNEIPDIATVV
Albumin (Bos taurus), sequence (P02769 whole entry, looked up): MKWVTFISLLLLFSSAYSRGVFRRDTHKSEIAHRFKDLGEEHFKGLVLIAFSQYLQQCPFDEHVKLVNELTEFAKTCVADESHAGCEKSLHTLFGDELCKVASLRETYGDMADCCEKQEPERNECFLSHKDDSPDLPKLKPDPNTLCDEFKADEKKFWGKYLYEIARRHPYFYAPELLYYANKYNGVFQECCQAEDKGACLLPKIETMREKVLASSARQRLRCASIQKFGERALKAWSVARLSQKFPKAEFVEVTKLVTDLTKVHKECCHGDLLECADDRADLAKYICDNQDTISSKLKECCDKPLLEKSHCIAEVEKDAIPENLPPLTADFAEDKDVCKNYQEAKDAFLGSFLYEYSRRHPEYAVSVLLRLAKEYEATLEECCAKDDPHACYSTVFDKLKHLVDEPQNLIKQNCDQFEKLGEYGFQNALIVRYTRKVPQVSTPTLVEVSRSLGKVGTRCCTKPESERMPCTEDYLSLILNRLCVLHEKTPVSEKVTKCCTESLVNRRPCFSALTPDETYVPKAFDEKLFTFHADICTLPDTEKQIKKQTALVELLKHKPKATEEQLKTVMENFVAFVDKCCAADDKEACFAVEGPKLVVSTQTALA
Left-right determination factor 2 (Homo sapiens), sequence (O00292 whole entry, looked up): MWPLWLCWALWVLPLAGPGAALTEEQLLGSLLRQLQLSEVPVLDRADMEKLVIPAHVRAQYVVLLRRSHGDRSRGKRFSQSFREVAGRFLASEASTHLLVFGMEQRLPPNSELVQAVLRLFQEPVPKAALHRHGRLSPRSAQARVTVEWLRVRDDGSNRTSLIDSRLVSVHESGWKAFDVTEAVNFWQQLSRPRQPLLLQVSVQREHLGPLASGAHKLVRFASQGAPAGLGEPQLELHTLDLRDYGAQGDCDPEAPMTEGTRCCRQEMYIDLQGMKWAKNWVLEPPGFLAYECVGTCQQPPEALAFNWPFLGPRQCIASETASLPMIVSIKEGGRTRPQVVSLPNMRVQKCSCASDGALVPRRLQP

In the case of `Cc1ccc2[nH]c3nc(CCCn4ccnc4-c4ccccc4)nnc3c2c1`, the composite z-score in test [1] is 0.0596; in [3], 0.635; in test [4], 0.308; in test [5], -1.02; in test [6] it was -0.101; in test [7] it was 0.191. Also, the composite z-score in test [8] is -0.344; in [9] it was 0.666; in [10], 0.335; in test [11] it was 0.414; in test [13], 0.079; in test [14], -0.176. For the same molecule, the composite z-score was 0.465 in [15]; 0.656 in test [16]; 0.0559 in test [17]; 1.05 in test [18]; 0.763 in test [19]; 1.1 in test [20]. In test [2], this molecule yielded a z-score of -0.544. In addition, the composite Z-score in test [12] was -0.375 (inactive).
Regarding `O=C1C2=CC[C@H]3C(=O)N(c4ccc(F)cc4F)C(=O)[C@H]3[C@H]2[C@H](O)[C@@H]2O[C@H]12`, the composite z-score was 0.356 in test [1]; 0.662 in test [3]; -0.232 in [4]; -0.773 in test [5]; -0.206 in test [6]; -0.352 in test [7]. The composite z-score in test [8] is -0.553; in test [9], 0.335; in test [10] it was 0.455; in test [11] it was 0.0384; in test [13], -0.165; in [14], -0.118. Also, the composite z-score in test [15] was -0.0649; in test [16] it was -0.293; in test [17], 0.0054; in test [18], 0.339; in [19] it was 0.783; in test [20], 0.469. Moreover, the z-score in test [2] is -0.155. Moreover, the composite Z-score in test [12] is -0.778 (inactive).
In the case of `CO[C@@H]1COC(=O)[C@H](CCSC)NC(=O)CC=C[C@@H](C)COC(=O)[C@@H]2CCCN2C(=O)CC=C[C@H]1C`, the composite z-score in test [1] is -0.427; in [3], 0.857; in test [4], -0.776; in test [5], -1.36; in [6], -0.0276; in test [7], 0.0278. Besides, the composite z-score in test [8] is -0.036; in test [9], 0.771; in test [10], -0.245; in test [11], -1.43; in test [13], 0.0306; in [14], -0.199. Further, the composite z-score is -0.291 in test [15]; -0.462 in [16]; -0.328 in [17]; 0.34 in test [18]; 0.946 in [19]; -0.353 in [20]. The molecule also showed a z-score in test [2] of -0.522. The composite Z-score in test [12] was 0.605 (inactive).
In the case of `O=C1C2=CC[C@H]3C(=O)N(C4CCCCC4)C(=O)[C@H]3[C@H]2[C@H](O)[C@@H]2O[C@H]12`, the composite z-score in [1] was -1.46; in [3], -0.0026; in test [4] it was -0.883; in [5], -0.828; in [6] it was -0.206; in test [7], -0.282. Besides, the composite z-score is -0.307 in [8]; -0.11 in test [9]; -0.635 in test [10]; 0.964 in test [11]; -0.199 in test [13]; -0.149 in [14]. Also, the composite z-score in test [15] is 0.335; in [16], -0.888; in [17], -0.17; in [18], -2.02; in test [19], 0.0365; in test [20], -0.21. In test [2], this molecule gave a z-score of -5.43. In test [12], the composite Z-score is -0.631 (inactive).
For `CC(C)CN1CCc2nc(-c3ccccc3)c3c(c2C1)CO[C@@H](C)C3`, the composite z-score is 1.01 in test [1]; 0.881 in [3]; 0.566 in test [4]; 0.32 in test [5]; -0.0285 in test [6]; 0.0751 in test [7]. Moreover, the composite z-score is -0.149 in test [8]; 0.152 in test [9]; 0.365 in test [10]; 0.729 in test [11]; 0.0636 in [13]; 0.0341 in test [14]. In addition, the composite z-score in [15] was 0.465; in test [16] it was 0.798; in test [17], 0.0322; in test [18] it was 1.29; in [19], 0.53; in test [20] it was 1.11. Besides, the z-score in test [2] was -0.791. Besides, the composite Z-score in test [12] is -0.548 (inactive).
Consider `C#CCCCON=C1C[C@@H](O)[C@@H](O)[C@@H]2[C@@H]3C(=O)N(C[C@@H]4CCCO4)C(=O)[C@@H]3CC[C@@H]12`, for which the composite z-score was 0.578 in [1]; 0.386 in test [3]; -0.358 in test [4]; -0.129 in test [5]; -0.0865 in [6]; -0.153 in test [7]. The composite z-score in test [8] was 0.223; in test [9] it was -0.0438; in test [10], 0.506; in test [11] it was 0.211; in test [13] it was -0.047; in test [14], -0.0614. Moreover, the composite z-score is 0.406 in test [15]; 0.31 in test [16]; 0.221 in test [17]; 0.254 in test [18]; 0.264 in test [19]; 0.842 in [20]. Moreover, the z-score in test [2] came to 0.367. Also, the composite Z-score in test [12] is -0.294 (inactive).
